Screening data (PubChem BioAssay)
The list is not random: actives were taken first. Their share in the collection is about 2.5%.
POLB inh – qHTS Assay for Inhibitors of DNA Polymerase Beta. P06746. Pol beta primer extension/strand displacement, fluorescence kinetic. Potency, µM (highest dose often 114 µM), usual class: inhibitors. 340,000 compounds, 1.3% hits
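Homogeneous kinetic assay of primer extension and strand displacement by 10 nM Pol beta, preincubated 15 min at room temperature with compound before 50 nM substrate (final) was added. Read at 0 and 10 min; four-parameter Hill fit.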
L3MBTL1 block – qHTS Assay for the Inhibitors of L3MBTL1 | Lethal(3)malignant brain tumor-like protein 1 (Homo sapiens), Q9Y468 | AlphaScreen L3MBTL1–H3K9me1 peptide binding | Potency, µM (doses to about 57.1 µM), hits mostly inhibitors | 230,000 compounds, 0.66% hits | AID 485360, 2010; also: nearly all actives have a fitted effect of over 60% in size
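First, the protein-peptide complex forms for 30 min at room temperature (L3MBTL1 50 nM, biotinylated H3K9me1 peptide 75 nM). Next, compounds are pin-transferred and incubated 30 min. Finally, AlphaScreen beads are added and read after 30 min.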
WRN helicase inh – qHTS for Inhibitors of WRN Helicase; AID 651768, 2012; Potency, µM (doses to about 114 µM), hits mostly inhibitors; WRN helicase unwinding, fluorescent forked duplex, kinetic; 360,000 compounds, 0.46% hits; Bifunctional 3'-5' exonuclease/ATP-dependent helicase WRN (Homo sapiens), Q14191; also: nearly all actives have a fitted effect of over 55% in size
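WRN at 20 nM final was preincubated with compound for 15 min at room temperature; reaction started with 100 nM forked duplex oligonucleotide carrying fluorophore and quencher plus 2 mM ATP (final). Unwinding followed kinetically by red fluorescence (ex 525/em 598 nm).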
POLI inh – qHTS for Inhibitors of Polymerase Iota; DNA polymerase iota (Homo sapiens), Q9UNA4; Pol iota fluorescent replication assay, 10 min; Potency, µM (series often up to 115 µM), hits mostly inhibitors; 390,000 compounds, 1% hits
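Pol iota at 10 nM preincubated 15 min with compounds at room temperature; reaction started with fluorescent substrate, 50 nM final. Fluorescence read kinetically at 0 and 10 min; buffer-only wells as negative control.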
Pol eta inh – qHTS for Inhibitors of Polymerase Eta. DNA polymerase eta (Homo sapiens), Q9Y253. recombinant Pol eta, fluorescent DNA replication assay. Potency, µM (top dose mostly 114 µM), actives largely listed as inhibitors. 390,000 compounds, 1.2% hits
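Pol eta at 10 nM preincubated with compounds 15 min at room temperature; reaction started with fluorescent substrate (50 nM final) and read kinetically at 0 and 10 min.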
POLK inh – qHTS for Inhibitors of Polymerase Kappa. Potency, µM (doses to about 107 µM), most hits filed as inhibitors. DNA polymerase kappa (Homo sapiens), Q9UBT6. purified Pol kappa, fluorescent DNA synthesis assay, 10 min. AID 588579, 2011. 400,000 compounds, 0.53% hits
Target sequence (Q9UBT6 whole entry, looked up): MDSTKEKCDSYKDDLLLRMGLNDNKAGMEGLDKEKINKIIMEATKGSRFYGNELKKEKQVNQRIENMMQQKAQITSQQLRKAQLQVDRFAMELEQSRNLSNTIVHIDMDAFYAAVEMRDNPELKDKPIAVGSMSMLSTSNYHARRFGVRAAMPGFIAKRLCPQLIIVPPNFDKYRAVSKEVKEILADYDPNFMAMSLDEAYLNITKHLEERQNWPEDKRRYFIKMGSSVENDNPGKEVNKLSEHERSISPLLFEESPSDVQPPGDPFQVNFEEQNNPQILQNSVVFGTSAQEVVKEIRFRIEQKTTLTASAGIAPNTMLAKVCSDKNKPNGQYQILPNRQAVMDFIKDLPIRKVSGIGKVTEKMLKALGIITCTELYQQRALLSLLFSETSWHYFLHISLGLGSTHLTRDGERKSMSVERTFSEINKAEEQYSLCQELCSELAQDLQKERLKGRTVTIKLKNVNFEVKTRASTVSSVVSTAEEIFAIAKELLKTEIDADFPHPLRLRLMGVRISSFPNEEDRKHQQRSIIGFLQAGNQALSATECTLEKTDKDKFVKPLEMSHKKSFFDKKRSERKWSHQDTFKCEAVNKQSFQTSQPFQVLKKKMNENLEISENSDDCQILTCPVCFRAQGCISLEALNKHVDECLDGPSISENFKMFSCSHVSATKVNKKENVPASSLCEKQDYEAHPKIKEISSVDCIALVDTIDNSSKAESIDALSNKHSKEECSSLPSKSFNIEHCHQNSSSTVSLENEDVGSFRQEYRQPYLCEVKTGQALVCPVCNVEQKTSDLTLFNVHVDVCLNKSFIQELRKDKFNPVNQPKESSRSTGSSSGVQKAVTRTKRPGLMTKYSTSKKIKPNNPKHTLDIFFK
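10 nM Pol kappa was preincubated with compounds for 15 min at room temperature. Reaction started with 50 nM (final) substrate. Fluorescence read kinetically at 0 and 10 min.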
Of the large screens only hits and unclear results are named; the others gave an inactive call. Calls follow the shape of the dose curve; as a rule, active = well fitted curve in the direction sought with a large enough effect; inconclusive = small, poorly fitted or top-dose-only effect, or another doubt; inactive = no such curve, though single readings can be large; an effect the other way counts as inactive or inconclusive.

O=C(OCCc1ccccc1)c1cc(O)c(O)c(O)c1	L3MBTL1 block inconclusive, WRN helicase inh inconclusive, POLI inh inconclusive, POLK inh 45µM (no result: POLB inh)
Cc1cc(C)c2[nH]c3nc(SCC(=O)O)nnc3c2c1	none
C=CCn1c(Cc2cccs2)nnc1SCC(=O)Nc1ccc(OC)cc1	none
Clc1ccc(-c2nnc(-c3ccc(Br)cc3)c(N3CCSCC3)n2)cc1	none
Cc1cc(C)nc(SCC(=O)c2ccc([N+](=O)[O-])cc2)n1	none
CCOc1ccccc1C(=O)N/N=C/c1ccoc1	POLB inh 20µM, POLI inh 79µM (no result: L3MBTL1 block)
COc1cccc(NS(=O)(=O)c2cc3c(cc2C)N(C(C)=O)CCO3)c1	none
C#CCOCCOCCOCCNc1nc(N2CCN(C(=O)C(Cc3cc4ccccc4[nH]3)n3cc(C(N)Cc4ccc(O)cc4)nn3)CC2)nc(N2CCN(C(=O)C(CCC(=O)O)n3cc(C(N)C(C)CC)nn3)CC2)n1 (stereo not drawn)	L3MBTL1 block 25.1µM, POLI inh inconclusive (no result: POLB inh)
CCOC(=O)N1CCC(NC(=O)c2cc(C(=O)Nc3ccc(S(=O)(=O)N4CCOCC4)cc3)ccc2CO)CC1	POLB inh inconclusive (no result: L3MBTL1 block)
Cc1ccc2oc(=O)c3cc(C(=O)NCCCN4CCCCCC4)sc3c2c1	POLI inh 79.4µM (no result: L3MBTL1 block)
CCc1nnc(NS(=O)(=O)c2ccc(NC(=S)NC(=O)c3ccccc3)cc2)s1	none
O=c1[nH][nH]c2c(N=Cc3ccccc3O)ccc(F)c12	POLB inh 7.08µM, L3MBTL1 block 3.55µM, WRN helicase inh 14.1µM, POLI inh 0.891µM, Pol eta inh 3.16µM, POLK inh 3.98µM
Cc1ccc2nc(-c3ccsc3)c(Nc3ccc(Cl)cc3)n2c1	none (no result: L3MBTL1 block, WRN helicase inh)
COc1ccc(CN2C(=O)CCC2(C)C(=O)NCc2cccnc2)c(OC)c1 (stereo not drawn)	none
CNC(=O)C1CC(=O)N(c2ccc(OCC(=O)Nc3ccccc3)cc2)C1 (stereo not drawn)	Pol eta inh 32µM (no result: POLB inh, L3MBTL1 block)
O=C(Cc1cccs1)Nc1ccc(-c2nnn(CC(=O)N3CCOCC3)n2)cc1	POLB inh 17.8µM, L3MBTL1 block inconclusive
O=C(Cn1cnc([N+](=O)[O-])n1)c1ccc(O)c(O)c1	POLB inh inconclusive, POLI inh 7.08µM, Pol eta inh inconclusive, POLK inh inconclusive (no result: L3MBTL1 block)
CC1=NN(c2ccc(Cl)cc2)C(=O)C1	POLI inh 2.51µM
CC(=O)NC(c1ccco1)c1cc(F)c2cccnc2c1O (stereo not drawn)	L3MBTL1 block 14µM (no result: POLB inh, WRN helicase inh)
O=C(CCC1CCCN(C(=O)c2ccc3cc[nH]c3c2)C1)N1CCN(c2ccccn2)CC1 (stereo not drawn)	POLB inh 40µM
CN(C)C(CNC(=O)C1CCCN1C(=O)c1cccs1)c1ccccc1 (stereo not drawn)	POLI inh inconclusive (no result: POLB inh)
Cn1c(=O)[nH]c(=O)c2c1nc(N1CCCCC1)n2CCCSc1nnnn1-c1ccccc1	none
Cc1cc(=O)oc2c(C)c(OC(C)C(=O)NC(Cc3c[nH]c4ccc(O)cc34)C(=O)O)ccc12 (stereo not drawn)	POLI inh inconclusive
CCc1c(C)c2ccc(OC(C)C(=O)NC(Cc3c[nH]c4ccc(O)cc34)C(=O)O)c(C)c2oc1=O (stereo not drawn)	POLI inh inconclusive, Pol eta inh 50µM (no result: L3MBTL1 block)
Cc1ccc(S(=O)(=O)Nc2ccc(Cl)cc2C(=O)c2ccccc2)cc1	none
COc1ccc(C(CCN2CCCCC2)c2c(OC)cc(OC)c3c(-c4ccccc4)cc(=O)oc23)cc1 (stereo not drawn)	none (no result: L3MBTL1 block)
N#Cc1ccccc1Cn1c(=O)n(Cc2ccc(C(=O)NCc3ccco3)cc2)c(=O)c2sccc21	POLB inh inconclusive, L3MBTL1 block inconclusive
Cc1ccc(SCC(=O)NC(=O)NCc2ccco2)cc1C	POLB inh 40µM, L3MBTL1 block inconclusive (no result: WRN helicase inh, POLI inh, Pol eta inh, POLK inh)
COc1ccccc1N1CCN(C(CNC(=O)C(=O)NCc2cccnc2)c2cccnc2)CC1 (stereo not drawn)	none (no result: L3MBTL1 block, WRN helicase inh)
FC(F)(F)c1nc(Oc2ccccc2)c2ccccc2n1	none
Cc1ccc2oc(=O)c3cc(C(=O)NCCN4CCN(C)CC4)sc3c2c1	L3MBTL1 block 35.5µM, Pol eta inh inconclusive
CC(=O)Oc1cccc(N2C(=O)c3ccc(C(=O)O)cc3C2=O)c1	none
COc1ccc(CCNC(=O)c2cc3c(=O)n4ccccc4nc3n(Cc3ccco3)c2=N)cc1OC	Pol eta inh inconclusive (no result: L3MBTL1 block)
O=C(O)c1ccccc1-c1c2ccc(=O)cc-2oc2cc(O)ccc12	POLK inh 27µM (no result: POLB inh, L3MBTL1 block, WRN helicase inh, POLI inh, Pol eta inh)
O=C(NCCN1CCOCC1)/C(=C/c1ccc(Cl)cc1)NC(=O)c1ccccc1	none (no result: L3MBTL1 block)
Cc1ccc(S(=O)(=O)N2CCN(C(=O)COc3ccc(C)nc3[N+](=O)[O-])CC2)c(C)c1	none
N=c1c(S(=O)(=O)c2ccc(Cl)cc2)cc2c(=O)n3ccccc3nc2n1Cc1ccco1	POLB inh 8.9µM, POLI inh inconclusive, Pol eta inh inconclusive (no result: L3MBTL1 block)
COCCCn1c(=N)c(C(=O)NCc2ccco2)cc2c(=O)n3ccccc3nc21	POLI inh 79µM (no result: L3MBTL1 block, WRN helicase inh)
